In PubChem BioAssay AID485275 (NMMLSC, 2010):
In all, about 330,000 compounds went through this assay and about 1,400 (0.42%) were called active.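 How the source made its calls: active means plate passing quality check with inhibition over a set limit, or well fluorescence over plate mean plus 4 SD; inactive means the rest.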 Shown is part of a subset that was picked to be rich in actives.

Experiment: inhibitors of Candida efflux pumps in yeast, primary screen, S. cerevisiae, Nile Red, multiplex (AID 485275);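 further: Nile Red retained in pooled yeast measured as flow cytometry median fluorescence; 0% = buffer negative control and 100% = Enniatin B positive control; higher means more Nile Red kept so more efflux inhibition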
Settings: S. cerevisiae Candida pump triplex, at 10 µM, stronger effect = higher value

inhibition, active:
O=C(OCc1ccc(-c2ccccc2)cc1)c1cccc(O)c1 20.2%
Cc1cc(C(=O)Nc2ccc(C)c(S(=O)(=O)N3CCOCC3)c2)c2ccccc2n1 1.11%
O=C(CNC(=O)c1ccc(-c2ccccc2)cc1)OCc1ccc(Cl)cc1 17.2%
C/C(N)=C(/C#N)C(=O)COC(=O)c1cc(-c2cccc(Br)c2)nc2ccccc12 37.8%
CN(c1ccccc1)c1ccc(/C=c2\s/c(=C(/C#N)C(=O)C(C)(C)C)n(Cc3ccco3)c2=O)cc1 7.32%
O=C(Cc1ccc(Br)cc1)N1CCN(c2ccccn2)CC1 11.1%
O=C(CN1C(=O)C2C3CCC(C3)C2C1=O)Oc1ccc2ccccc2c1 (configuration not stated) 5.45%
CC(C)C(=O)N1CCC2(CC1)Oc1ccc(F)cc1C(=O)C21CC(c2ccccc2)=NO1 (configuration not stated) 78.3%
CN1CCN(S(=O)(=O)c2ccc(NC(=S)NC(=O)C3CC3)cc2)CC1 10.2%
Cc1ccc2[nH]c3c(=O)n(CC(=O)NCCc4ccc(Cl)cc4)ncc3c2c1 0.66%
O=S(=O)(c1ccccc1)N1CCc2ccccc21 0.75%
O=C(Cc1ccccc1)NCC1OCCc2ccccc21 (configuration not stated) 0.87%
Cc1cc(C)c2[nH]c(=O)c(C(c3nnnn3Cc3ccc4c(c3)OCO4)N3CCCC3)cc2c1 (configuration not stated) 1.06%
CSCCC(NS(=O)(=O)c1ccc(C)cc1)C(=O)N1CCCC1 (configuration not stated) 1.45%
CCOc1ccccc1/C=c1\sc2nc(-c3ccco3)nn2c1=O 3.16%
CCCCCC(=O)Nc1ccc(C(=O)N/N=C/c2ccc([N+](=O)[O-])cc2)cc1 9.14%

inhibition, inactive:
CCOc1ccc(N2C(=O)CN(c3cccc4ccccc34)C2=S)cc1 -0.04%
Cc1ccc(-c2csc(NC3OC(=O)c4ccccc43)n2)cc1 (configuration not stated) 0.03%
Cc1c(CCOC(=O)c2cc([N+](=O)[O-])ccc2Cl)sc[n+]1CCCCS(=O)(=O)[O-] 0.04%
CCCNC(=O)N1CCC(c2ccc3c(c2)OCO3)CC1 0.01%
Cc1ccc(-n2c(SCC(=O)Nc3ncc(Cl)cc3Cl)nc3ccccc32)cc1 0.75%
COc1ccccc1NC(=O)[C@H](COCc1ccccc1)NC(=O)OC(C)(C)C -0.12%
O=C(CC(=O)N/N=C\c1cccc(Cl)c1Cl)NCc1ccccc1 0.27%
CCOc1ccc(NC(=O)c2cccc3c2C(=O)N(CC2CCCO2)C3)cc1 (configuration not stated) 0.06%
CC(C)n1c(COc2ccccc2)nc2ccccc21 0.39%
CCC(Cc1ccccc1)NS(=O)(=O)c1ccc2c(c1)NC(=O)CS2 (configuration not stated) -0.01%
COC(=O)[C@]1(CC(C)C)N[C@H](c2ccc(SC3CCCCC3)cc2)[C@@H]2C(=O)N(C)C(=O)[C@@H]21 -0.02%
O=C(NC(=S)Nc1ccc2oc(=O)ccc2c1)c1ccc(-c2cccc(Cl)c2Cl)o1 0.12%
Cc1cc(C(=O)NNC(=O)c2cccc(S(=O)(=O)N3CCOCC3)c2)c2ccccc2n1 0%
CCCCCC(=O)NC(=S)NNC(=O)c1ccc([N+](=O)[O-])cc1 0.09%
COc1ccc(CCNC(=O)C(=O)NCC2OCCN2S(=O)(=O)c2ccc(F)cc2)cc1OC (configuration not stated) 0.07%
NC(=O)c1oc2ccccc2c1NC(=O)Cc1ccccc1 0.32%
CCn1c(=O)c(=O)n(CC)c2cc(S(=O)(=O)N3CCc4ccccc43)ccc21 -0.1%
CC(C)N1CCC(N2CCN(Cc3cccnc3)CC2CCO)CC1 (configuration not stated) 0.28%
CC(=O)N1c2ccccc2N(Cc2ccc([N+](=O)[O-])cc2)C(=O)C1(C)C 0.1%
CCN(CC)CC(=O)Nc1nn(-c2ccccc2)nc1C(N)=O 0.02%
O=C(CN1C2CCC1CC(NC(=O)C1CC1)C2)NCc1ccccc1 (configuration not stated) -0.03%
COc1ccc(N(CC(=O)NCC2CCCO2)C(=O)CCC(=O)Nc2nccs2)c(OC)c1 (configuration not stated) 0.02%
C=CCC[C@H](Cc1ccc(F)cc1)C(=O)OC[C@H](C)NC(=O)[C@H](CC=C)CC(=O)N(CCO)Cc1ccccc1 -0.16%
Clc1cccc(-c2nc3nc4ccccc4nc3n2Cc2ccco2)c1 -0.17%
CCN(CC)CCn1c2c(c(SCC(=O)Nc3ccc(C(C)C)cc3)nc1=O)CCC2 -0.06%
C=CCC[C@H](Cc1ccc(F)cc1)C(=O)OC[C@@H](Cc1c[nH]c2ccccc12)NC(=O)[C@H](CC=C)CC(=O)N[C@H](CO)Cc1ccccc1 -0.27%
O=C(NN1C(=O)C2C3C=CC(O3)C2C1=O)c1ccncc1 (configuration not stated) 0.07%
C=CC[n+]1c(-c2ccc(C)cc2)csc1NNC(=O)Nc1ccccc1 -0.18%
CCN(C(=O)CSc1nnc(-c2ccc(OC(F)F)cc2)n1N)C1CCS(=O)(=O)C1 (configuration not stated) 0.02%
O=C(CCN1C(=O)C2C3C=CC(C3)C2C1=O)Oc1ccc2ccccc2c1 (configuration not stated) 0.01%
Cc1ccc(C)c(NC(=O)c2ccc(OC(=O)c3ccco3)cc2)c1 0.04%
COc1ccc(Cc2nnc(SCC(=O)Nc3ccc(C)c(C)c3)o2)cc1OC -0.04%
O=C(CSc1nnc(-c2cnccn2)n1Cc1ccco1)c1ccc(Cl)c(Cl)c1 -0.1%
CC(C)c1ccc(NC(=O)Cn2ncc3ccccc32)cc1 0.04%
Cc1cccc(-n2c(C)cc(/C=N\NC(=O)c3cccs3)c2C)c1 -0.56%
CCn1c(SCC(=O)NC2CC2)nnc1-c1ccccn1 -0.04%
Cc1ccc(C(=O)Nc2ccn(C)n2)cc1 -0.02%
CC1=C(/C=C/C(C)=C/C=C/C(C)=C/C=C/C=C(C)/C=C/C=C(C)/C=C/C2=C(C)CCCC2(C)C)C(C)(C)CCC1 0.08%
C/C(=C\c1ccco1)CN1CCC(N2CCC(C(=O)N3CCOCC3)CC2)CC1 -0.13%
CCOC(=O)c1c(N=CN(C)C)c(C#N)c2n1CCCC2 -0.18%
CC(C)Cn1c(N)c(C(=O)COC(=O)C2CCCN2C(=O)c2cccs2)c(=O)n(C)c1=O (configuration not stated) 0.07%
O=C(COC(=O)c1ccc(N2CCCC2=O)cc1)c1ccc(OC(F)F)cc1 0.24%
Cc1cccc(NC(=O)C2CCCN2S(=O)(=O)c2ccc(F)cc2)c1C (configuration not stated) -0.01%
COc1ccc(CCNS(=O)(=O)c2cn(C)nc2C)cc1 -0.02%
C=CC[C@H](CC(=O)NCCO)C(=O)N[C@@H](COC(=O)[C@@H](CC=C)Cc1ccc(F)cc1)Cc1c[nH]c2ccccc12 -0.26%
COc1cc(C(=O)NCc2ccc(-n3cccc3)cc2)cc(OC)c1OC 0.13%
Cc1ccc(C(=O)O)cc1N1C(=O)CCCC1=O -0.14%
CCOC(=O)c1[nH]ncc1CN1CCCC(C(=O)c2ccc(OC)cc2C)C1 (configuration not stated) 0.25%
Cc1ccc(NC(=O)c2ccc(Cl)nc2)cc1S(=O)(=O)N1CCOCC1 0.15%
NC(=O)c1cc(S(=O)(=O)NCCCc2ccco2)cs1 -0.02%
CSCCC(NC(=O)c1ccccc1)C(=O)N1CCCCCCC1 (configuration not stated) 0.05%
CC1(C(=O)NNC(=S)NCC2CCCO2)CC1(Cl)Cl (configuration not stated) -0.05%
O=C(CCNC(=O)c1ccc([N+](=O)[O-])cc1)Nc1ccccc1N1CCOCC1 0.19%
CC(C)(C)C1CCC(=NNC(=O)c2cc(-c3ccccc3)n[nH]2)CC1 (configuration not stated) 0.31%
O=C(CCC1CCCN(C(=O)Cc2ccc(F)cc2)C1)N1CCN(c2ccccn2)CC1 (configuration not stated) -0.13%
COc1cc(NC(=O)c2ccc3c(c2)OCO3)ccc1NC(=O)c1cccs1 -0.1%
COc1ccc(C2=NN(C(=O)c3ccccc3C(=O)O)C(c3ccccc3O)C2)cc1 (configuration not stated) -0.05%
O=C(COC(=O)COc1cc(Cl)c(Cl)cc1Cl)NC1CC1 0.12%
Cc1cccc(OCCC(=O)OCc2csc(CC(=O)Nc3ccccc3C)n2)c1 0.08%
COC(=O)c1ccc2c(c1)S(=O)(=O)NC(=NCCCN1CCOCC1)S2 0%
O=C(CN(c1cccc(Cl)c1)S(=O)(=O)c1ccccc1)NN=C1CCCC1 0.07%
CC(=C/c1ccccc1)/C=N/NC(=O)c1cc(C)oc1C 0.06%
Cn1c(N)c(C(=O)COC(=O)COc2ccc(Cl)cc2)c(=O)n(C)c1=O 0%
O=C1c2ccccc2[C@@H]2C[C@@H](O)[C@H](Nc3ccccc3Cl)CCN12 0.16%
COc1ccccc1-c1sc2ccccc2c1-c1ccc(C(C)=O)cc1 -0.1%
Cc1ccc2[nH]c(=O)c(CN3CCCCC3)c(-c3ccccc3)c2c1 0.13%
CC1CCN(C(=O)CCNC(=O)c2ccccc2)CC1 -0.28%
Cc1ccc(C)c(NC(=O)C(OC(=O)c2ccc(C)s2)c2ccccc2)c1 (configuration not stated) -0.08%
CCOc1ccc(CCNC(=O)Nc2ccccc2)cc1OCC -0.23%
[2H]C(CCOS(N)(=O)=O)c1ccccc1 (configuration not stated) -0.09%
O=C(O)CCCCCCCCCC[n+]1ccccc1 0.3%
